# High-throughput results: PubChem BioAssay, The Scripps Research Institute Molecular Screening Center
# M1 ag – human M1 muscarinic receptor agonism; P11229; CHO-K1 hM1, Fluo-8 calcium fluorescence, agonist mode; 0% DMSO, 100% acetylcholine EC100; activation, % at 3 µM; 360,000 tested, 0.33% active; AID 588814;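 active = activation above the run's mean compound activation plus 3 SD, cut at about 16% in these data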;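 also: peak over basal fluorescence ratio within a 140 s kinetic read after compound addition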
# Target sequence (P11229 whole entry, looked up): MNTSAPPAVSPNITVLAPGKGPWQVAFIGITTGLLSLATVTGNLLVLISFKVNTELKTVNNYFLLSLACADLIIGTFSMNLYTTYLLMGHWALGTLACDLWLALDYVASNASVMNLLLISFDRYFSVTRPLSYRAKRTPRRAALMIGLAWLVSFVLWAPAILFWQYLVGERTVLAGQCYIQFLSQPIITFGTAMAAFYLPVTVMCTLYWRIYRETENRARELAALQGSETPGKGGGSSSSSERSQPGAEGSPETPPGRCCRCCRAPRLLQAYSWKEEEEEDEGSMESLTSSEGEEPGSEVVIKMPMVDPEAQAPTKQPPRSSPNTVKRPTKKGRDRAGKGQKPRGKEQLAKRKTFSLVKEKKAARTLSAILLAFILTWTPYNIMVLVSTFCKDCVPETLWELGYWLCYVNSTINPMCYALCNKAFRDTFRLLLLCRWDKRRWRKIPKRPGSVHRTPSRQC
# CHO-K1 Ca PAM – nonselective activator or artifact in parental CHO-K1 calcium assay. activation, % at 3 µM. ATP EC20, Fluo-8 calcium fluorescence; 0% at ATP EC20, 100% at ATP max. AID 602247. 360,000 tested, 0.02% active;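 active = activation above the run cutoff, the mean activation of all test compounds plus 3 SD, cut at about 40% in these data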;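 also: peak over basal fluorescence ratio in a 140 s read after ATP addition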
# CHRM1 PAM – positive allosteric modulators of human M1 muscarinic receptor. 360,000 tested, 0.088% active. P11229. CHO-K1 hM1, Fluo-8 calcium fluorescence, ACh EC20; 0% = ACh EC20, 100% = maximal ACh. activation, % at 3 µM; in the data active = activation above about 19%, passing the limit was not always enough
# CHO-K1 Ca antag – M1 antagonist counterscreen hit in parental CHO-K1 cells | ATP-induced calcium, Fluo-8 fluorescence | inhibition, % at 3 µM | 360,000 tested, 0.6% active | AID 602250;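 active = inhibition above a per-plate cutoff, the plate's mean sample inhibition plus 3 SD, cut at about 24% in these data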;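 also: 0% = DMSO plus EC80 ATP and 100% = DMSO alone without ATP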
# M1 ag parental – M1 agonist counterscreen hit in parental CHO-K1 cells; Fluo-8 calcium fluorescence; scaled to maximal ATP response, vehicle zero; activation, % at 3 µM; 360,000 tested, 0.48% active; in the data active = activation above about 15%;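 also: untransfected CHO-K1 host cells lacking M1 receptor as counterscreen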
# M1 antag – antagonists of human M1 muscarinic receptor; CHO-K1 hM1, Fluo-8 calcium fluorescence, ACh EC80 antagonist; inhibition, % at 3 µM; 360,000 tested, 1.3% active;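 active = percent inhibition above its own plate's cutoff, namely the mean of that plate's compound wells plus 3 SD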;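 also: peak over basal fluorescence ratio during 140 s after agonist addition; 0% = ACh EC80 plus DMSO and 100% = DMSO alone without agonist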
# Starred values were filed as active, the others as inactive. Sampled rows, rich in hits. Any-hit rate of the full collection: about 2.3%.
SMILES,M1 ag,CHO-K1 Ca PAM,CHRM1 PAM,CHO-K1 Ca antag,M1 ag parental,M1 antag
N=c1sccn1CC(=O)Nc1ccc(S(N)(=O)=O)cc1,-6,-4,2,-3,0,-3
O=C1C2CC=CCC2C(=O)N1c1ccc(NCCc2ccccc2)c([N+](=O)[O-])c1 (stereo not given),-4,15,11,-11,1,-13
CC[N+](CC)(CC#Cc1ccccc1)CC#Cc1ccccc1,-7,8,-20,-11,0,42*
CC(=O)c1ccccc1OCCCN1CCCCC1,-5,4,-19,-9,0,38*
Cn1c(=O)cc(OCCCC(=O)N2CCN(c3ccccc3)CC2)c2ccccc21,-4,-7,7,30*,2,1
CCOc1ccc(-c2n[nH]c(C)c2Oc2ccc(OC)cc2)c(O)c1,-4,-7,-6,24*,0,8
COc1ccc(CCC(C)Nc2ccccc2F)cc1 (stereo not given),-5,17,-4,-13,0,6
COc1ccc(CC(=O)Nc2nc(-c3ccc(OC)c(OC)c3)cs2)cc1OC,16*,17,6,0,14,-5
O=[N+]([O-])c1cccc(CN2CCCCCC2)c1,-9,6,8,-4,0,-9
COc1ccc(C(=O)NNC(=S)NC(=O)c2ccc(F)cc2)cc1Br,88*,-35,-27,17,66*,35*
O=C(Nc1ccccn1)c1ccc(Cl)c(S(=O)(=O)N2CCc3ccccc32)c1,-2,6,-1,-22,5,-3
COc1ccc(OCc2n(CC(=O)OC3CC(C)CCC3C(C)C)c3ccccc3[n+]2C)cc1 (stereo not given),-5,7,-22,8,2,39*
FC(F)(F)Oc1ccccc1C(c1nnnn1C1CCCC1)N1CCN(C/C=C/c2ccccc2)CC1 (stereo not given),-4,17,-25,-9,1,56*
CC(C)Oc1ccc(F)cc1-c1cc(C(=O)N2CCc3ccccc3C2)[nH]n1,-4,5,-8,-5,2,-1
CCOC(=O)Nc1ccc2c(c1)C(=NNC(=S)NC)c1ccccc1-2,-6,14,-2,-8,1,-3
CCOC(=O)COc1ccc(/C=C2\NC(=S)N(CC)C2=O)cc1,2,6,-2,1,2,3
CCCOc1ccc(CSc2nc3ccccc3[nH]2)cc1,-3,-8,-27,23,12,38*
COC(=O)c1cc2c(cc1Cl)N1CCCCCC1=NS2(=O)=O,-2,-21,-3,24*,0,9
Cc1ccc(NS(=O)(=O)c2ccc(C(=O)NCC(c3ccco3)N3CCCCC3)cc2)cc1 (stereo not given),8,13,-19,5,18*,11
O=C(Nc1ccccc1)N1CCCC(c2nc(-c3ccc(F)cc3)no2)C1 (stereo not given),-4,17,2,-7,1,-17
Nc1nc(CN2CCC(Cc3ccccc3)CC2)nc(Nc2ccccc2)n1,-5,2,-15,-2,1,31*
CC1=C/C(=N\OS(=O)(=O)c2ccccc2)C(C)=CC1=O,10,2,-11,37*,12,32*
O=C(Nc1cccc([N+](=O)[O-])c1)NC1CCCCCCC1,2,15,-15,2,16*,26
COC(=O)c1ccc(C(=O)OC)c(NC(=S)N2CCCC(C)C2)c1 (stereo not given),-9,26,3,-10,0,-8
O=C1CCCN1CCCNc1nc(NCc2cccs2)nc2ccsc12,69*,-12,-33,22,56*,68*
COc1ccc(CCNC(=O)CCn2c(SCC(=O)N3CCCC3)nc3ccccc3c2=O)cc1OC,1,-18,4,-10,1,-6
CCC1CCCCN1CCCNC(=O)CSc1nc2nc(C)c(Cc3ccccc3)c(C)n2n1 (stereo not given),-13,21,-28,-5,0,25*
COc1cc(OC)cc(C(=O)NCC(=O)NC(C)c2ccccc2)c1 (stereo not given),1,-7,6,8,0,75*
Cc1ccc(Cl)cc1N1CCN(C(=O)C2CCN(S(=O)(=O)c3c(C)nn(C)c3C)CC2)CC1,10,-2,-20,16,12,22*
